The source of these data is PubChem BioAssay (Tox21).

Results filed as inconclusive are left out. Values without a mark were called inactive. Calls follow the shape of the full dose curve.
% is scaled to controls: 0 for no effect and ±100 for the full control effect.

The test is described as follows: cAMP Responsive Elements (CRE) small molecule agonists, cell-based qHTS assay (AID 1963590). The following applies: CRE-bla HEK293T, beta-lactamase FRET ratio, 3 h; series mostly up to 92.4 µM; activation: at the top concentration. In short, it runs like this: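 HEK 293T CRE-bla, 2,000 cells/well, 18 h preincubation 37 C/5% CO2; cpds (DMSO) pinned, 3 h; LiveBLAzer B/G FRET substrate, 2 h RT.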
With `O=C=NCC1CCCC(CN=C=O)C1` (centres undefined), the “activation” value is 3.34%.
`CCOc1ccc(NS(=O)(=O)c2ccc(N)cc2)nn1`: the “activation” value was -0.404% [at 42.5 µM].
The same measure for `COC(=O)c1cc(Cl)cc(Cl)c1`: 0.158%; for `Cc1[nH]c(C)c(Cl)c(=O)c1Cl`: -0.819% [at 19 µM]; for `CCCNCCC`: -0.178%.
For the molecule `COc1cc(N)ccc1C`, the “activation” value was -1.34%.
Turning to `NCCCCCCNCCCCCCN`, the “activation” value was 1.77%.
Then `CC(C)(C)C1CCCCC1=O` (centres undefined), with 0.507%; and `CN(C)CCOCCO`, with 2.34%; and `CC1(C)CC(O)CC(C)(C)N1[O]`, with 0.588%.
For the molecule `C=CCCCCCCCCCCCCCC`, the activation was -0.128% [at 19 µM].
The same measure for `CCN1C=CN(C)C1C` (centres undefined): -0.479%.
Then `CC[N+](C)(CC)CCOC(=O)C1c2ccccc2Oc2ccccc21`, with -0.241% [at 42.5 µM]; and `NCCCN(CCO)CCO`, with 2.07%; and `O=Cc1cc(O)ccc1Br`, with 3.02%.
Then `O=CN(CCO)CCO`, with -0.703%; and `CCC(CC)CO`, with 0.416%; and `CC/C=C\CC/C=C/CO`, with 0.665%.
With `C1C2OC2C2C1C1CC2C2OC12` (centres undefined), the “activation” value is 0.174%.
For the molecule `CCCCOC(=O)CCCCC(=O)OCCCC`, the “activation” value was -3.88%.
In the case of `C=C[Si](OC)(OC)OC`, the “activation” value is -0.384%.
On to `CC(CC=O)CCCC(C)(C)O` (centres undefined), for which the “activation” value was -0.21%.
Regarding `CCOC(=O)C1=NN(c2ccccc2)C(=O)C1`, the “activation” value is 0.705%.
Turning to `Cc1c(Cl)cccc1Cl`, the “activation” value is -1.57%.
On to `O=C1c2cccc3c2[C@H](CCC3)CN1[C@@H]1CN2CCC1CC2`, for which the “activation” value is 0.0086% [at 42.5 µM].
The same measure for `CCCCC(CC)COC(=O)c1ccccc1` (centres undefined): 0.701%; for `CN(C)CCOC(=O)C(c1ccccc1)C1(O)CCCC1` (centres undefined): 0.563% [at 42.5 µM].
Take `CCN1CCC[C@H]1CNC(=O)c1c(OC)ccc(Br)c1OC`: the “activation” value is -0.0001% [at 42.5 µM].
As to `CCCCCCCCCCCCCCCC(=O)OCC`, the “activation” value was -0.419%.
